# Test results: ChEMBL document CHEMBL4513216, “Probing the Open Global Health Chemical Diversity Library for Multistage-Active Starting Points for Next-Generation Antimalarials” (ACS Infect Dis, 2020)
# About 8,600 (12%) of roughly 69,000 compounds showed an effect of 50% or more. This excerpt belongs to a sample that is enriched for strong results.
# Test system: Plasmodium berghei
# Test: Screen against P. berghei liver stage (PbLuc), transformed with Luciferase, at 10uM
# Format: functional, HepG2
# Conditions: tested at 10 uM
row,SMILES,INHIBITION [%]
1,COCC(C)(C#N)NC(=O)COc1ccccc1Br (configuration not stated),-3.81
2,CC(C)CCN1C2(CCN(C(=O)CN(C)C)C2)c2ccccc2S1(=O)=O (configuration not stated),21.4
3,CC(CNC(=O)c1ccn(-c2ccc(F)cc2)n1)Cn1cccn1 (configuration not stated),39.6
4,Cc1ccc2cc(C3(O)CCN(C)CC3)ccc2n1,-12.1
5,Clc1ccc(CN2CCCC2Cn2cncn2)c2ncccc12 (configuration not stated),23.45
6,O=C(Cc1nc(-c2ccncc2)n[nH]1)NCCCN1CCOCC1,66.3
7,COCCC(=O)N1CCCC1c1nc(O)cc(C(C)C)n1 (configuration not stated),23.2
8,Cc1ccc(NC2CCN(C(=O)COC3CCCC3)CC2)nn1,-28.4
9,Nc1c(C(=O)C2CCCN(C(=O)C3CC3)C2)cnn1-c1ccc(F)cc1 (configuration not stated),38.9
10,CCOC[C@@H]1CC[C@H]2[C@H](CCN2S(=O)(=O)Cc2ccccc2)O1,57.1
11,Cc1cc(S(=O)(=O)Nc2onc(C)c2C)c(C)s1,4.1
12,CC1=CC[C@@H]2CN(C(=O)c3ccc(-c4nnn(C)n4)cc3)C[C@@H]2C1,35.8
13,CC(NC(=O)CN(C)C(C)C)c1ccc(Oc2cccnc2)c(F)c1 (configuration not stated),23.5
14,COc1cccc2c1ccn2CC(=O)N1CCCC(C(=O)O)C1 (configuration not stated),31.7
15,CCN(CC)S(=O)(=O)N1CCCC(c2ncc3c(n2)CCN(C)C3)C1 (configuration not stated),43.25
16,Cc1nc(C)n(CC2CCCN2CCc2ccncc2)n1 (configuration not stated),-21.985
17,Cc1ncsc1-c1cc(C(=O)NCCO)ccn1,42.6
18,CN(Cc1ccc([S+](C)[O-])cc1)c1cncc(Br)c1 (configuration not stated),58.4
19,Cc1ccc(CN2CCc3ncnc(C4CCOC4)c3CC2)s1 (configuration not stated),-31.6
20,CN(Cc1ccccc1)CC(O)Cn1cnc2ccc(Br)cc2c1=O (configuration not stated),14.92
21,CCN1C[C@H]2C3(CCN(C(C)=O)CC3)CC[C@@]2(C(=O)N(C)C)C1,36.7
22,COCc1nc(C(=O)NS(=O)(=O)c2ccc(C)c(C)c2)cs1,-1.7

row,SMILES,INHIBITION [%]
1,Cc1cc(C)c2cc(CNCc3ccc(C)o3)c3nn(C)c(=O)n3c2c1,54.5
2,CN(CCc1ccccc1)Cc1c(C2CC2)[nH]c2ncccc12,14.185
3,CC(NC(=O)NCCn1ccnc1)c1ccc2c(c1)CCC(=O)N2 (configuration not stated),-15.5
4,CCCn1c(NCCc2ccccc2)nc2c(C)nn(C)c2c1=O,64.8
5,CC(C)Cc1ccc(S(=O)(=O)NCCCN2CCNC(=O)C2)cc1,-20.3
6,O=C(c1n[nH]cc1Br)N1CCOCC1,33.3
7,COCCN1C[C@@H](C)[C@@]2(COCCN(C(=O)c3cnc(C)cn3)C2)C1,8.57
8,Fc1cccc(NCc2ncc[nH]2)c1,10.3
9,CC[C@@H]1C[C@H](C(F)(F)F)n2nc(C3CCN(S(=O)(=O)CC)CC3)cc2N1,46
10,Cc1ccc(NC2CCN(C(=O)C(C)n3cncn3)CC2)nn1 (configuration not stated),-19.4
11,Cc1cnc(C)c(N2CCN(CC3CCCO3)CC2)n1 (configuration not stated),4.93
12,CC(=O)N1C[C@@H](c2ccsc2)[C@@H]2CN(Cc3ccccc3C)CC[C@@H]21,64.9
13,O=c1[nH]c2ccc(S(=O)(=O)N(CCO)Cc3ccncc3)cc2[nH]1,17.5
14,CCc1ccc(O)c(C(=O)NC2CCN(Cc3ccncc3)CC2)c1,48.9
15,O=C1O[C@@H]2CN(Cc3ccccn3)C[C@@H]2N1CCCc1ccc(F)cc1,15.1
16,Cc1ccc(CN(C)Cc2cnc(N3CCOCC3)s2)o1,35.8
17,COc1cccc(N2CCN(CC(O)c3cc(C)sc3C)CC2)c1 (configuration not stated),63.1
18,CN1CCN(CC2CCN(C(=O)CCC3CCCCC3)CC2)CC1,21
19,Fc1ccccc1CN1CCC[C@H](Cn2nnc(-c3cccs3)n2)C1,21.6
20,COc1ccc(CCC(=O)N(C)Cc2c(C)nn(C)c2C)cc1,40.9
21,COc1ccc(CN2C[C@H](OCC3CCOCC3)[C@H]3COC[C@H]32)cc1,41.8
22,CCC(O)CN(Cc1ccccc1)S(=O)(=O)c1cnc(C)s1 (configuration not stated),52.6

row,SMILES,INHIBITION [%]
1,COc1ccc(C(=O)NCc2ccc(C(=O)O)o2)cc1,10.6
2,CCc1cc(=O)[nH]c(SCc2ccccn2)n1,-35.5
3,NC(=O)C1=NC2=NS(=O)(=O)c3ccccc3N2N1Cc1ccccc1Cl,30.8
4,Cn1cc(N2CC3(CCN(Cc4cccnc4)CC3)OCC2=O)cn1,22.9
5,COCC1CCN(c2ccnc3ccsc23)C1 (configuration not stated),79.5
6,CCN1CCC2(CC1)CC(NC(=O)c1ccnnc1)c1ccccc12 (configuration not stated),-9.42
7,CCc1ccccc1OCCNCCc1c[nH]cn1,51.3
8,CCOc1ccnc(N2CCN(C(=O)c3ccoc3C)CC2)n1,-13.5
9,Cc1cc(C)n(CC2CN(c3nnc(C)c(C)c3C#N)CCO2)n1 (configuration not stated),53.1
10,CCOc1cccc(CNC(C)c2ccc(-n3ccnc3)cc2)c1O (configuration not stated),47.1
11,CNC(=O)N1CCOCC1c1c(C)nn(C)c1C (configuration not stated),28.7
12,O=C(NC1COC2(CCN(Cc3ccccn3)CC2)C1)c1ccccn1 (configuration not stated),-8.69
13,CCN1CCc2[nH]cnc2C12CCN(Cc1ccc3nsnc3c1)CC2,23.6
14,CCc1cc(NC(=O)c2cccc(OCC(F)(F)F)n2)[nH]n1,-20.8
15,CCN(C(=O)COc1nc(Cc2ccc(F)cc2)no1)C1CC1,-50.7
16,Cc1noc(C(C)N2CCN(CCOCC(F)(F)F)CC2)n1 (configuration not stated),12.85
17,Cc1noc(C2CCCN(C(=O)CCCNc3ncccn3)C2)n1 (configuration not stated),8.535
18,CN1CCCc2c1nc1c(c2N)CCCC1,7.38
19,CC(C)c1nc(C2CCCN(C(=O)c3ccc4nncn4c3)C2)no1 (configuration not stated),-43.6
20,Cc1nn(C)c(N(C)C)c1CNC(C)c1cccc(OC(C)C)c1 (configuration not stated),27.4
21,NCC1[C@H]2CN(Cc3ccccc3F)C[C@@H]12 (some centres not stated),45.7
22,Cc1ccc(S(=O)(=O)N2CCC(Cn3cc(C(C)(C)N)nn3)CC2)s1,61.8

row,SMILES,INHIBITION [%]
1,COc1cc(N(C)CCCn2nc(C)cc2C)ncn1,14.3
2,CCC1CN(CC(=O)NCCN2CCCCC2)c2ccccc2S1 (configuration not stated),9.57
3,Cc1ccccc1-n1cc(C2=CCN(CCN3CCOCC3)CC2)cn1,19.4
4,Fc1ccc(-c2nc(CN3CCCC3Cn3cncn3)co2)cc1 (configuration not stated),4.71
5,COCC1c2c(cnn2CC2CC2)CCN1Cc1nccs1 (configuration not stated),7.11
6,COc1cc(OC)cc(C2(O)CCN(Cc3nc(C)c(C)o3)CC2)c1,22.2
7,CC(C)CC(O)C1CCN(C(=O)c2coc(CN3CCOCC3)c2)CC1 (configuration not stated),16.7
8,Cn1ncc2c1C(COCC1CC1)CN(Cc1cccnc1)C2 (configuration not stated),43.9
9,CS(=O)(=O)CCC(=O)N1C[C@H]2CC[C@@H](C1)N(Cc1ccccn1)C2=O,5.38
10,COc1ccccc1C(=O)Nc1c(F)c(C(=O)NCCC(C)C)nn1C,57
11,c1ccc(CN2CCc3ncnc(-c4ccncc4)c3CC2)nc1,46.2
12,COCCN1C[C@@H]2CC[C@H]1CN(C(=O)CCc1n[nH]c(C)c1C)C2,-4.92
13,CC(NC(=O)Cc1cccs1)c1nnc2n1CCC2 (configuration not stated),-12.2
14,COCCNc1nc2c(c(N3CCn4nc(C)cc4C3)n1)CCNCC2,27.6
15,Cc1nnc(NCC2(c3ccc(Cl)cc3Cl)CCOCC2)c(C#N)c1C,52.9
16,Cc1ccc(N2CCC3(CCC(=O)N3Cc3ccncc3)CC2)nn1,3.17
17,C[C@@H]1CN(C(=O)c2ccc[nH]2)C[C@]12CCN(CCN1CCCC1)C2=O,48.4
18,CCCC(=O)N(C)Cc1nc(N2CCCC2)ncc1-c1ccncc1,14.855
19,CS(=O)(=O)NCCNCc1ccc(Br)s1,-40.7
20,O=S(=O)(N1CCOCC1)N1CCC(Oc2cnccn2)CC1,32.8
21,O=C(CN1CC(c2nc(-c3ccco3)no2)C1)NCCc1ccccc1,-63.6
22,CC(C)N1CCCN(c2nc(-c3cccnc3)nc3c2cnn3C)CC1,86.6

row,SMILES,INHIBITION [%]
1,Cc1cc(=O)[nH]c(-n2nc(-c3cccs3)cc2N)n1,20.9
2,CC(C)(C)c1ccc(C2(C(=O)NCCS(C)(=O)=O)CC2)cc1,62.3
3,Cc1nc(CN(C)C2CCN(CCCOc3ccc(F)cc3)C2)no1 (configuration not stated),-0.219
4,Cn1ncc(CN2CCc3onc(-c4cccc(F)c4)c3C2)c1C1CC1,41.5
5,Cc1cc(=O)[nH]c(-n2nc(C)c(CCC(=O)NCc3cccs3)c2C)n1,72.2
6,COCCCc1nc(-c2ccc(S(=O)(=O)N3CCCC3)cc2)cs1,61
7,CC(C)c1cc(C(=O)N2CCc3ccccc3C2C(=O)O)n(C)n1 (configuration not stated),66.3
8,CCn1c(C)cc(C(=O)N2CCCC(C(=O)c3nccn3C)C2)c1C (configuration not stated),-1.09
9,Cc1nc(CO[C@@H]2CN(Cc3cnn(C)c3)[C@@H]3COC[C@@H]32)cs1,50.1
10,CCn1cc(-c2cc(C(F)(F)F)nn2CCC#N)cn1,11.8
11,CN(C)CCn1c2c(ccc1=O)CCN(C(=O)c1ccoc1)CC2,-73.5
12,COc1ccc(Cc2noc(C3=NN(C)C(=O)CC3)n2)cc1OC,53.8
13,CC(C(=O)NCCN1CCCCC1)n1cncn1 (configuration not stated),-5.07
14,Cc1nn(C)c2nc(C(C)C)cc(C(=O)Nc3n[nH]c(C4CC4)n3)c12,45.3
15,Cc1cccc(C(C(=O)N(C)CCc2cn[nH]c2)N(C)C)c1 (configuration not stated),42.6
16,Cc1nc(Cn2c3c(ccc2=O)CC(N)CC3)cs1 (configuration not stated),9.65
17,CCN1Cc2c(C(=O)NC(C)C(C)C)ncn2-c2ccccc2S1(=O)=O (configuration not stated),29.9
18,CC(C)c1noc(CCCC(=O)NC(C)c2ccccn2)n1 (configuration not stated),-30.6
19,COc1ccc(CNc2c(C)nn(C(C)C)c2C)cc1,69.3
